Screening results as filed in PubChem.
In the library only some 7.4% were active in any assay of this set; here they are far more common.
NOMO-1 viab = NOMO-1 AML cell viability reduction, primary screen, STK33 inhibitor project, CellTiter-Glo luminescence. NOMO-1 AML viability, 72 h. inhibition, % (concentration not given with the values). hit rate 7.5% among 37,000; in the data active = inhibition above about 80%; inconclusive = no clear call, values can overlap the other calls
YB-1 expr inh = inhibitors of YB-1 gene expression, primary screen, cell-based, fluorescence; U2OS, qRT-PCR YB-1 vs CDIP delta delta Cp, 16 h; active compounds read high; zero = DMSO, each unit about twofold; AID 434959, 2010; hit rate 0.37% among 30,000; delta delta Cp (YB-1 minus CDIP) (test concentration not listed);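 active = delta delta Cp rounded down to an integer at or above 3, about 3 SD of DMSO wells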;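 also: higher means less YB-1 transcript or more CDIP transcript relative to DMSO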
PD-1 reverse act = activators reversing PD-1 mediated T-cell inhibition, primary screen, luminescence, primary human CD4 T cells, PD-L1 beads; AID 2316, 2010; 29,000 tested, under 10 active; activation, % (concentration not given with the values); CellTiter-Glo 96 h; call rule not given here
Hedgehog inh = Hedgehog pathway signaling inhibitors, primary screen, luminescence, Shh-LIGHT2 cells, Gli-luciferase; Shh-LIGHT2 Gli-luciferase reporter, 30 h; inhibition, % (concentration not given with the values); hit rate 2.1% among 22,000; AID 2313, 2010;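 active = mean inhibition across valid replicates above about 65%, limit read from the data; inconclusive = mean under the limit, yet half or more replicates past it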;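 also: pathway switched on by Shh-conditioned medium diluted 1 in 25 in low serum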
MITF inh = inhibitors of MITF, primary screen, MITF inhibitor project, cell-based, luminescence | TRPM1 promoter luciferase, 24 h | inhibition, % (concentration not given with the values) | hit rate 0.28% among 37,000 | AID 2240, 2010; in the data active = inhibition above about 85%; inconclusive = no clear call, values can overlap the other calls; inactive = below about 68%;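 also: human melanocyte line stably carrying TRPM1 promoter luciferase reporter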
Large screens that a line does not name were inactive.

COc1cccc(NC(=O)CSc2nnc(-c3ccc(Cl)cc3)n2-c2cccc(C)c2)c1	NOMO-1 viab 123, MITF inh inconclusive (no result: YB-1 expr inh, Hedgehog inh)
CCn1ncc(Cl)c1C(=O)NCc1ccco1	none (no result: YB-1 expr inh, Hedgehog inh)
CCCCC(=O)/C=C/n1c(=S)oc2ccccc21	NOMO-1 viab 133 (no result: Hedgehog inh)
C[C@H]1CN([C@@H](C)CO)C(=O)c2cccc(NS(=O)(=O)c3ccc(F)cc3)c2O[C@H]1CN(C)Cc1ccc(Cl)c(Cl)c1	none
COC(=O)c1c(-c2ccccc2)csc1NC(=O)c1cc(-c2cccnc2)nc2ccccc12	NOMO-1 viab 104 (no result: YB-1 expr inh, PD-1 reverse act, Hedgehog inh)
O=S(=O)(c1ccc(Cl)cc1)N1CCN(CC(O)COc2ccc3ccccc3c2)CC1 (configuration not stated)	none (no result: YB-1 expr inh, Hedgehog inh)
COc1cccc2oc3c(c(=O)c12)C(C(=O)O)=CC(CO)=CO3	none
NC(=O)CSc1nc(N)c(-c2ccccc2)c(=O)[nH]1	none (no result: YB-1 expr inh, PD-1 reverse act, Hedgehog inh)
Cc1ccc(S(=O)(=O)c2ccc(Cl)cc2)cc1S(=O)(=O)N1CCCC1	none
Cc1cccc(NC(c2ccc([N+](=O)[O-])cc2)c2ccc3ccc(C)nc3c2O)n1 (configuration not stated)	NOMO-1 viab 111.8 (no result: YB-1 expr inh, PD-1 reverse act, Hedgehog inh)
OC(COc1ccc(Nc2ccccc2)cc1)COc1ccc(Nc2ccccc2)cc1	NOMO-1 viab 102.7
COc1cccc(NC(=O)CSc2nnc(-c3cccc(OC)c3)n2-c2ccc(Cl)cc2)c1	none (no result: YB-1 expr inh, Hedgehog inh)
CN(CC(=O)Nc1ccc(Nc2ccccc2)cc1)S(=O)(=O)c1cc(Cl)ccc1Cl	none (no result: YB-1 expr inh, Hedgehog inh)
Cc1ccc(N=Cc2cc3ccccc3nc2Cl)cc1Cl	NOMO-1 viab 114, Hedgehog inh 89
CCCCN1C(=O)C(O)(CC(=O)c2ccco2)c2ccccc21 (configuration not stated)	NOMO-1 viab 119 (no result: YB-1 expr inh, Hedgehog inh)
C=C1C(=O)O[C@H]2C1[C@H](OC(=O)/C(=C/CO)COC(=O)/C(C)=C/CO)CC(=C)[C@@H]1CC(=O)[C@@H](C)[C@@H]12 (some centres not stated)	NOMO-1 viab 108.2
Cc1cccc(NC(c2ccccc2C)c2ccc3ccc(C)nc3c2O)n1 (configuration not stated)	NOMO-1 viab 120.6 (no result: YB-1 expr inh, Hedgehog inh)
C[C@H]1CN([C@@H](C)CO)C(=O)Cc2cc(NC(=O)Cc3cn(C)c4ccccc34)ccc2O[C@H]1CN(C)Cc1ccc2c(c1)OCO2	none
C[C@@H]1CN([C@@H](C)CO)C(=O)c2cc(NS(=O)(=O)c3ccc(Cl)cc3)ccc2O[C@@H]1CN(C)Cc1ccc(Oc2ccccc2)cc1	NOMO-1 viab 114 (no result: PD-1 reverse act, Hedgehog inh)
CC(Sc1ncnc2sc(-c3ccccc3)cc12)C(=O)Nc1cc(Cl)ccc1Cl (configuration not stated)	none (no result: YB-1 expr inh, Hedgehog inh)
C[C@@H]1CCCCO[C@@H](CN(C)Cc2ccc(C(F)(F)F)cc2)[C@@H](C)CN([C@H](C)CO)C(=O)c2cc(NC(=O)CCCCCC(=O)Nc3ccccc3N)ccc2O1	NOMO-1 viab 125 (no result: Hedgehog inh)
C[C@@H]1CN([C@@H](C)CO)C(=O)Cc2cc(NC(=O)Cc3cn(C)c4ccccc34)ccc2O[C@@H]1CN(C)Cc1ccc(Oc2ccccc2)cc1	NOMO-1 viab 115
C[C@H](CO)N1C[C@H](C)[C@H](CN(C)Cc2ccc(C(=O)Nc3ccccc3N)cc2)Oc2ccc(NS(=O)(=O)c3ccc(F)cc3)cc2CC1=O	NOMO-1 viab 140 (no result: Hedgehog inh)
C[C@@H]1CN([C@H](C)CO)C(=O)c2cc(NS(=O)(=O)c3ccc(Cl)cc3)ccc2O[C@@H]1CN(C)Cc1ccc(Oc2ccccc2)cc1	NOMO-1 viab 122
C[C@@H]1CN([C@@H](C)CO)C(=O)c2cc(NS(=O)(=O)c3ccc(Cl)cc3)ccc2O[C@H]1CN(C)Cc1ccc(-c2ccccc2)cc1	NOMO-1 viab 106
CCN1C(=O)C(O)(CC(=O)c2ccco2)c2cc(Br)ccc21 (configuration not stated)	NOMO-1 viab 122 (no result: YB-1 expr inh, Hedgehog inh)
Cc1ccc(S(=O)(=O)Nc2ccc3c(c2)CC(=O)N([C@@H](C)CO)C[C@H](C)[C@@H](CN(C)Cc2ccc(C(=O)Nc4ccccc4N)cc2)O3)cc1	none (no result: Hedgehog inh)
CCCN(CCC)S(=O)(=O)c1ccc(C(=O)NN)cc1	none
C[C@@H]1CCCCO[C@@H](CN(C)Cc2ccc(Cl)c(Cl)c2)[C@@H](C)CN([C@H](C)CO)C(=O)c2cc(NC(=O)c3ccccc3)ccc2O1	NOMO-1 viab 122
CC(C)NC(=O)Nc1ccc2c(c1)CC(=O)N([C@H](C)CO)C[C@@H](C)[C@H](CN(C)C(=O)Nc1ccc(F)cc1)O2	none (no result: PD-1 reverse act)
CC(=O)Oc1cc(OC(C)=O)c2c(c1)O[C@H](c1ccc(OC(C)=O)c(OC(C)=O)c1)[C@H](OC(C)=O)C2	none (no result: PD-1 reverse act)
COc1ccc(C(c2cn(C)c3ccccc23)c2cn(C)c3ccccc23)c(OC)c1OC	none (no result: YB-1 expr inh, Hedgehog inh)
C[C@@H]1CN([C@@H](C)CO)C(=O)c2cccc(N(C)C)c2O[C@@H]1CN(C)Cc1ccc2c(c1)OCO2	YB-1 expr inh 12
C=C(C)C(=O)O[C@H]1CC(=C)C2C[C@H](O)[C@](O)(CO)C2[C@H]2OC(=O)C(=C)[C@H]12 (some centres not stated)	NOMO-1 viab 119
Cc1ccc(S(=O)(=O)Nc2ccc3c(c2)CC(=O)N([C@H](C)CO)C[C@@H](C)[C@@H](CN(C)Cc2ccc(C(=O)Nc4ccccc4N)cc2)O3)cc1	NOMO-1 viab 107 (no result: Hedgehog inh)
C[C@@H]1CCCCO[C@H](CN(C)Cc2ccc(Cl)c(Cl)c2)[C@@H](C)CN([C@H](C)CO)C(=O)c2cc(N(C)C)ccc2O1	NOMO-1 viab 87
O=C1CCCC(O)=C1C=Nc1cccc2ccccc12	none
C=C1CCC2C(C)(CO)CCCC2(C)C1CC/C(C)=C/C(=O)O (configuration not stated)	none (no result: NOMO-1 viab, PD-1 reverse act, MITF inh)
O=C(Nc1ccc(I)cc1C(=O)NCC1CCCO1)c1ccco1 (configuration not stated)	none (no result: YB-1 expr inh, Hedgehog inh)
C[C@@H]1CCCCO[C@H](CN(C)Cc2ccc(Cl)c(Cl)c2)[C@@H](C)CN([C@H](C)CO)C(=O)c2cc(NC(=O)Nc3ccc(F)cc3)ccc2O1	NOMO-1 viab 126 (no result: PD-1 reverse act, Hedgehog inh)
Fc1ccc(C=Nc2ccc3ccccc3c2)cc1	none
C[C@H]1CN([C@@H](C)CO)C(=O)c2cccc(N(C)C)c2O[C@@H]1CN(C)Cc1ccc(Cl)c(Cl)c1	none
Cc1cccc(Nc2ncnc(N)c2[N+](=O)[O-])n1	none (no result: YB-1 expr inh, PD-1 reverse act, Hedgehog inh)
COC(=O)C1=C(C)NC(C)=C(C(=O)OCCSc2ccccc2)C1C (configuration not stated)	none (no result: PD-1 reverse act)
